In PubChem BioAssay one finds tube area decrease and GLP1 secretion stimulation data, which are given here for 38 compounds.

The structures appear in SMILES notation. Calls of active or inactive are those of the source.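 How the source made its calls, unless noted: active means compound raises GLP1 secretion from the human gut endocrine cells, with no numeric limit stated; inactive means the rest.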

The nature of the first assay: inhibition of endothelial tube formation, primary screen, imaging, VEGF stimulated, CD31 staining, tube area, NPC library (AID 1117340;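 active means compound that reduces growth-factor-driven endothelial tube area in a mixed cell culture, no cutoff stated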). The note with it: VEGF-stimulated ADSC/ECFC co-culture, at 10 µM, hits give high values.
As for `C[C@H](N)[C@H](O)c1cccc(O)c1`, the tube area decrease is 12.1% (inactive).

Take `CN(Cc1cc(Br)cc(Br)c1N)C1CCCCC1`: the tube area decrease was 7.5% (inactive).

Take `CC(=O)Nc1ccccc1`: the tube area decrease was -10.1% (inactive).

With `CC(=O)Nc1ccc(S(=O)(=O)Nc2ccc([N+](=O)[O-])cc2)cc1`, the tube area decrease is 18.2% (inactive).

As for `CCCOc1ccc2nc(NC(=O)OC)[nH]c2c1`, the tube area decrease was 107% (active).

Regarding `CN(C)CCOC(=O)C(c1ccccc1)C1(O)CCCC1` (stereo unspecified), the tube area decrease is -3.4% (inactive).

For `Cc1cc(O)cc(C)c1Cl`, the tube area decrease is -5.3% (inactive).

In the case of `CCCCCCc1ccc(O)cc1O`, the tube area decrease is 30.7% (inactive).

Turning to `Nc1ncnc2nc[nH]c12`, the tube area decrease is -30.5% (inactive).

As for `CC(N)C(=O)OC(C)(C)Cc1ccc(Cl)cc1` (stereo unspecified), the tube area decrease is -6.7% (inactive).

Take `COc1c2occc2c(OC)c2c(=O)cc(C)oc12`: the tube area decrease was 21.8% (inactive).

On to `CC1=C(C(=O)O)N2C(=O)[C@@H](NC(=O)[C@H](N)c3ccc(O)cc3)[C@H]2SC1`, for which the tube area decrease was -4.7% (inactive).

On to `COc1ccc(NS(=O)(=O)c2ccc(N)cc2)nn1`, for which the tube area decrease was 14% (inactive).

For `NC[C@H]1O[C@H](O[C@H]2[C@H](O)[C@@H](O[C@H]3O[C@H](CO)[C@@H](O)[C@H](N)[C@H]3O)[C@H](N)C[C@@H]2N)[C@H](N)[C@@H](O)[C@@H]1O`, the tube area decrease was -8.4% (inactive).

For `CCCCc1nc(Cl)c(CO)n1Cc1ccc(-c2ccccc2-c2nn[nH]n2)cc1`, the tube area decrease is 11.8% (inactive).

Take `CC(=O)Oc1cccc(O)c1`: the tube area decrease is 20.9% (inactive).

For `COc1ccc(C(=O)c2ccccc2)c(O)c1`, the tube area decrease was 6.3% (inactive).

As for `O=C(N[C@H](CO)[C@H](O)c1ccc([N+](=O)[O-])cc1)C(Cl)Cl`, the tube area decrease is 12.5% (inactive).

Consider `CCN(CC)CCOC(=O)C(c1ccccc1)C1CCCCC1` (stereo unspecified), for which the tube area decrease was 14.5% (inactive).

For `Nc1c2ccccc2nc2ccccc12`, the tube area decrease was 81.5% (active).

Take `Oc1c(Br)cc(Br)c2cccnc12`: the tube area decrease is 108% (active).

For the compound `C[N+]12CCC(CC1)C(OC(=O)C(O)(c1ccccc1)c1ccccc1)C2` (stereo unspecified), the tube area decrease is 0.5% (inactive).

As for `CC(=O)Nc1c(I)cc(I)c(C(=O)O)c1I`, the tube area decrease was 34.2% (inactive).

On to `Cc1c(NC(C)C)c(=O)n(-c2ccccc2)n1C`, for which the tube area decrease is 4% (inactive).

With `COc1ccc2cc3[n+](cc2c1OC)CCc1cc2c(cc1-3)OCO2`, the tube area decrease was 57.3% (active).

Regarding `NC(N)=N/N=C/c1c(Cl)cccc1Cl`, the tube area decrease is 18.2% (inactive).

On to `CCN(CC)C(=O)c1cccc(C)c1`, for which the tube area decrease is -44.2% (inactive).

As for `CC(=O)OCC(COC(C)=O)OC(C)=O`, the tube area decrease was -8.3% (inactive).

Turning to `CC1(C)OC(=O)NC1=O`, the tube area decrease was 2.9% (inactive).

As for `COc1cnc(NS(=O)(=O)c2ccc(N)cc2)nc1`, the tube area decrease was -5.6% (inactive).

For `CCCCC(CC)CN1CN(CC(CC)CCCC)CC(C)(N)C1` (stereo unspecified), the tube area decrease is 16% (inactive).

As to `Cc1[nH]c(C)c(Cl)c(=O)c1Cl`, the tube area decrease was -15.3% (inactive).

With `Cc1nnc(NS(=O)(=O)c2ccc(N)cc2)s1`, the tube area decrease was 19.3% (inactive).

Consider `Nc1ccc(C(=O)O)cc1`, for which the tube area decrease was -16.4% (inactive).

`Nc1nccs1`: the tube area decrease was 5.4% (inactive).

Regarding `COc1ccc(-c2cc(C(F)F)nn2-c2ccc(S(N)(=O)=O)cc2)cc1F`, the tube area decrease was 10.3% (inactive).

Consider `NC(=O)c1ccc([N+](=O)[O-])cc1Cl`, for which the tube area decrease was -35.4% (inactive).

Turning to `CCC(=O)O[C@H]1[C@H](O[C@@H]2[C@@H](C)[C@H](O[C@H]3C[C@@](C)(OC)[C@@H](O)[C@H](C)O3)[C@@H](C)C(=O)O[C@H](CC)[C@@](C)(O)[C@H](O)[C@@H](C)C(=O)[C@H](C)C[C@@]2(C)O)O[C@H](C)C[C@@H]1N(C)C`, the tube area decrease is 5.5% (inactive).

Another assay in a line: glucagon-like peptide 1 release enhancers, primary assay, NCI-H716 cell line, NPC library (AID 1117341). Further: reference of the scale not given here. The note with it: NCI-H716 cells, at 10 µM, hits give high values.
As to `C[C@H](N)[C@H](O)c1cccc(O)c1`, the GLP1 secretion stimulation is -3.4% (inactive).

For the compound `CN(Cc1cc(Br)cc(Br)c1N)C1CCCCC1`, the GLP1 secretion stimulation was -1.6% (inactive).

As for `CC(=O)Nc1ccccc1`, the GLP1 secretion stimulation is 2.1% (inactive).

With `CC(=O)Nc1ccc(S(=O)(=O)Nc2ccc([N+](=O)[O-])cc2)cc1`, the GLP1 secretion stimulation is 3.6% (inactive).

`CCCOc1ccc2nc(NC(=O)OC)[nH]c2c1`: the GLP1 secretion stimulation is -1.2% (inactive).

Turning to `CN(C)CCOC(=O)C(c1ccccc1)C1(O)CCCC1` (stereo unspecified), the GLP1 secretion stimulation is -3.8% (inactive).

Turning to `Cc1cc(O)cc(C)c1Cl`, the GLP1 secretion stimulation was -2% (inactive).

On to `CCCCCCc1ccc(O)cc1O`, for which the GLP1 secretion stimulation was 4.2% (inactive).

`Nc1ncnc2nc[nH]c12`: the GLP1 secretion stimulation is -1.7% (inactive).

Turning to `CC(N)C(=O)OC(C)(C)Cc1ccc(Cl)cc1` (stereo unspecified), the GLP1 secretion stimulation is 5.8% (inactive).

Take `COc1c2occc2c(OC)c2c(=O)cc(C)oc12`: the GLP1 secretion stimulation is 5.9% (inactive).

Turning to `CC1=C(C(=O)O)N2C(=O)[C@@H](NC(=O)[C@H](N)c3ccc(O)cc3)[C@H]2SC1`, the GLP1 secretion stimulation is -0.3% (inactive).

In the case of `COc1ccc(NS(=O)(=O)c2ccc(N)cc2)nn1`, the GLP1 secretion stimulation was 0.3% (inactive).

On to `NC[C@H]1O[C@H](O[C@H]2[C@H](O)[C@@H](O[C@H]3O[C@H](CO)[C@@H](O)[C@H](N)[C@H]3O)[C@H](N)C[C@@H]2N)[C@H](N)[C@@H](O)[C@@H]1O`, for which the GLP1 secretion stimulation was 1.5% (inactive).

Take `CCCCc1nc(Cl)c(CO)n1Cc1ccc(-c2ccccc2-c2nn[nH]n2)cc1`: the GLP1 secretion stimulation is 1.1% (inactive).

For the compound `CC(=O)Oc1cccc(O)c1`, the GLP1 secretion stimulation is 1.4% (inactive).

In the case of `COc1ccc(C(=O)c2ccccc2)c(O)c1`, the GLP1 secretion stimulation is 0.5% (inactive).

For `O=C(N[C@H](CO)[C@H](O)c1ccc([N+](=O)[O-])cc1)C(Cl)Cl`, the GLP1 secretion stimulation is -4.2% (inactive).

As to `CCN(CC)CCOC(=O)C(c1ccccc1)C1CCCCC1` (stereo unspecified), the GLP1 secretion stimulation was 2.9% (inactive).

Consider `Nc1c2ccccc2nc2ccccc12`, for which the GLP1 secretion stimulation was 11.4% (inactive).

In the case of `Oc1c(Br)cc(Br)c2cccnc12`, the GLP1 secretion stimulation was 4.3% (inactive).

Take `C[N+]12CCC(CC1)C(OC(=O)C(O)(c1ccccc1)c1ccccc1)C2` (stereo unspecified): the GLP1 secretion stimulation was -3.1% (inactive).

`CC(=O)Nc1c(I)cc(I)c(C(=O)O)c1I`: the GLP1 secretion stimulation was 0.7% (inactive).

Take `Cc1c(NC(C)C)c(=O)n(-c2ccccc2)n1C`: the GLP1 secretion stimulation was -0.1% (active).

Consider `COc1ccc2cc3[n+](cc2c1OC)CCc1cc2c(cc1-3)OCO2`, for which the GLP1 secretion stimulation is 0.3% (inactive).

Turning to `NC(N)=N/N=C/c1c(Cl)cccc1Cl`, the GLP1 secretion stimulation is 2.1% (inactive).

As for `CCN(CC)C(=O)c1cccc(C)c1`, the GLP1 secretion stimulation is 2.9% (inactive).

For the compound `CC(=O)OCC(COC(C)=O)OC(C)=O`, the GLP1 secretion stimulation is 0.1% (inactive).

In the case of `CC1(C)OC(=O)NC1=O`, the GLP1 secretion stimulation was -6.6% (inactive).

`COc1cnc(NS(=O)(=O)c2ccc(N)cc2)nc1`: the GLP1 secretion stimulation was 0.5% (inactive).

As for `CCCCC(CC)CN1CN(CC(CC)CCCC)CC(C)(N)C1` (stereo unspecified), the GLP1 secretion stimulation is 53.9% (active).

Consider `Cc1[nH]c(C)c(Cl)c(=O)c1Cl`, for which the GLP1 secretion stimulation was 0.1% (inactive).

As to `Cc1nnc(NS(=O)(=O)c2ccc(N)cc2)s1`, the GLP1 secretion stimulation is 2.8% (inactive).

As to `Nc1ccc(C(=O)O)cc1`, the GLP1 secretion stimulation is 0.8% (inactive).

Turning to `Nc1nccs1`, the GLP1 secretion stimulation is -1% (inactive).

As to `COc1ccc(-c2cc(C(F)F)nn2-c2ccc(S(N)(=O)=O)cc2)cc1F`, the GLP1 secretion stimulation is 5.7% (inactive).

For `NC(=O)c1ccc([N+](=O)[O-])cc1Cl`, the GLP1 secretion stimulation was 0% (inactive).

Turning to `CCC(=O)O[C@H]1[C@H](O[C@@H]2[C@@H](C)[C@H](O[C@H]3C[C@@](C)(OC)[C@@H](O)[C@H](C)O3)[C@@H](C)C(=O)O[C@H](CC)[C@@](C)(O)[C@H](O)[C@@H](C)C(=O)[C@H](C)C[C@@]2(C)O)O[C@H](C)C[C@@H]1N(C)C`, the GLP1 secretion stimulation is -0.1% (inactive).
